Measured values taken from PubChem BioAssay AID1159580 (chemical genetic matrix, 2015).
The campaign covered roughly 5,500 compounds. About 2,000 (36%) were called active. About 18% were inconclusive and are not listed. Rule as the data show it: active = normalized growth mostly below about 0.91 (no sharp cut-off); inconclusive = no clear call, values can overlap the other calls; inactive = mostly above about 0.92. This is one part of the list.

Experiment: chemical genetic growth profiling, strain panel (AID 1159580);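 also: tested at 20 µM; growth read once vehicle control cultures reached saturation at 30 °C; 1 = growth at the plate median or of vehicle wells; lower values mean less growth of the strain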
Conditions: growth OD

Measured: normalized growth

C[C@]12CCC3C(CC[C@]4(O)C[C@@H](O)CC[C@]34C=O)[C@@]1(O)CCC2C1=CC(=O)OC1 (stereo partly specified)
inactive: S. cerevisiae deletion strains, locus YJR066W, strain TOR1, stronger effect = lower value 0.934 | S. cerevisiae deletion strains, locus YKL009W, strain mrt4, stronger effect = lower value 0.978 | S. cerevisiae deletion strains, locus YKL068W, stronger effect = lower value 0.966 | S. cerevisiae deletion strains, locus YKL085W, strain MDH1 (second series), stronger effect = lower value 0.978 | S. cerevisiae deletion strains, locus YKL085W, strain MDH1, stronger effect = lower value 0.978 | S. cerevisiae deletion strains, locus YKL160W, strain elf1, stronger effect = lower value 0.972 | S. cerevisiae deletion strains, locus YKL190W, strain CNB1, stronger effect = lower value 0.997 | S. cerevisiae deletion strains, locus YKR001C, strain vps1, stronger effect = lower value 0.986 | S. cerevisiae deletion strains, locus YKR026C, strain gcn3, stronger effect = lower value 0.988 | S. cerevisiae deletion strains, locus YKR091W, strain srl3, stronger effect = lower value 0.981 | S. cerevisiae deletion strains, locus YLL001W, strain dnm1, stronger effect = lower value 0.975 | S. cerevisiae deletion strains, locus YLL026W, stronger effect = lower value 0.986 | S. cerevisiae deletion strains, locus YLL041C, strain sdh2, stronger effect = lower value 0.967 | S. cerevisiae deletion strains, locus YLR027C, strain aat2, stronger effect = lower value 0.958 | S. cerevisiae deletion strains, locus YLR039C, strain RIC1, stronger effect = lower value 0.975 | S. cerevisiae deletion strains, locus YLR058C, strain SHM2, stronger effect = lower value 0.989 | S. cerevisiae deletion strains, locus YLR102C, strain apc9, stronger effect = lower value 0.978 | S. cerevisiae deletion strains, locus YLR113W, strain HOG1, stronger effect = lower value 0.983 | S. cerevisiae deletion strains, locus YLR221C, strain rsa3, stronger effect = lower value 1 | S. cerevisiae deletion strains, locus YLR258W, strain gsy2, stronger effect = lower value 0.965 | S. cerevisiae deletion strains, locus YLR262C, strain YPT6 (second series), stronger effect = lower value 0.957 | S. cerevisiae deletion strains, locus YLR262C, strain YPT6, stronger effect = lower value 0.918 | S. cerevisiae deletion strains, locus YLR268W, strain sec22, stronger effect = lower value 0.979 | S. cerevisiae deletion strains, locus YLR320W, strain mms22, stronger effect = lower value 1.05 | S. cerevisiae deletion strains, locus YLR330W, strain CHS5, stronger effect = lower value 0.983 | S. cerevisiae deletion strains, locus YLR342W, strain FKS1 (second series), stronger effect = lower value 1.01 | S. cerevisiae deletion strains, locus YLR342W, strain FKS1, stronger effect = lower value 0.976 | S. cerevisiae deletion strains, locus YLR357W, strain rsc2, stronger effect = lower value 0.998 | S. cerevisiae deletion strains, locus YLR370C, strain arc18, stronger effect = lower value 0.999 | S. cerevisiae deletion strains, locus YLR371W, strain rom2, stronger effect = lower value 0.963 | S. cerevisiae deletion strains, locus YLR384C, strain iki3, stronger effect = lower value 1 | S. cerevisiae deletion strains, locus YLR418C, strain cdc73, stronger effect = lower value 0.95 | S. cerevisiae deletion strains, locus YML016C, strain PPZ1, stronger effect = lower value 0.99 | S. cerevisiae deletion strains, locus YML032C, strain rad52, stronger effect = lower value 0.976 | S. cerevisiae deletion strains, locus YML120C, strain ndi1, stronger effect = lower value 0.954 | S. cerevisiae deletion strains, locus YML124C, strain tub3, stronger effect = lower value 0.987 | S. cerevisiae deletion strains, locus YMR058W, strain fet3, stronger effect = lower value 0.969 | S. cerevisiae deletion strains, locus YMR078C, strain ctf18, stronger effect = lower value 0.965 | S. cerevisiae deletion strains, locus YMR125W, strain sto1, stronger effect = lower value 0.96 | S. cerevisiae deletion strains, locus YMR129W, stronger effect = lower value 0.982 | S. cerevisiae deletion strains, locus YMR205C, strain PFK2, stronger effect = lower value 0.881 | S. cerevisiae deletion strains, locus YMR231W, strain pep5, stronger effect = lower value 0.999 | S. cerevisiae deletion strains, locus YMR307W, strain GAS1, stronger effect = lower value 0.919 | S. cerevisiae deletion strains, locus YNL067W, strain RPL9B, stronger effect = lower value 1.01 | S. cerevisiae deletion strains, locus YNL071W, strain lat1, stronger effect = lower value 0.958 | S. cerevisiae deletion strains, locus YNL183C, strain NPR1, stronger effect = lower value 0.952 | S. cerevisiae deletion strains, locus YNL209W, strain ssb2, stronger effect = lower value 0.974 | S. cerevisiae deletion strains, locus YNL233W, strain BNI4, stronger effect = lower value 1.03 | S. cerevisiae deletion strains, locus YNL248C, strain rpa49, stronger effect = lower value 0.943 | S. cerevisiae deletion strains, locus YNL250W, strain rad50, stronger effect = lower value 0.968 | S. cerevisiae deletion strains, locus YNL271C, strain bni1, stronger effect = lower value 0.981 | S. cerevisiae deletion strains, locus YNL298W, strain CLA4, stronger effect = lower value 0.964 | S. cerevisiae deletion strains, locus YNL307C, strain MCK1, stronger effect = lower value 0.983 | S. cerevisiae deletion strains, locus YNL322C, strain KRE1 (second series), stronger effect = lower value 0.975 | S. cerevisiae deletion strains, locus YNL322C, strain KRE1, stronger effect = lower value 0.99 | S. cerevisiae deletion strains, locus YNR049C, strain mso1, stronger effect = lower value 0.971 | S. cerevisiae deletion strains, locus YNR052C, strain pop2, stronger effect = lower value 0.977 | S. cerevisiae deletion strains, locus YOL012C, strain htz1 1.05 | S. cerevisiae deletion strains, locus YOL147C, strain pex11, stronger effect = lower value 0.981 | S. cerevisiae deletion strains, locus YOR001W, strain rrp6, stronger effect = lower value 1.01 | S. cerevisiae deletion strains, locus YOR061W, strain CKA2, stronger effect = lower value 0.963 | S. cerevisiae deletion strains, locus YOR069W, strain VPS5, stronger effect = lower value 0.984 | S. cerevisiae deletion strains, locus YOR070C, strain gyp1, stronger effect = lower value 0.998 | S. cerevisiae deletion strains, locus YOR080W, strain dia2, stronger effect = lower value 0.988 | S. cerevisiae deletion strains, locus YOR083W, strain WHI5, stronger effect = lower value 0.939 | S. cerevisiae deletion strains, locus YOR106W, strain vam3, stronger effect = lower value 0.9 | S. cerevisiae deletion strains, locus YOR136W, strain idh2, stronger effect = lower value 0.981 | S. cerevisiae deletion strains, locus YOR144C, strain elg1, stronger effect = lower value 0.985 | S. cerevisiae deletion strains, locus YOR184W, strain ser1, stronger effect = lower value 0.975 | S. cerevisiae deletion strains, locus YOR231W, strain MKK1, stronger effect = lower value 1 | S. cerevisiae deletion strains, locus YOR265W, strain rbl2, stronger effect = lower value 0.975 | S. cerevisiae deletion strains, locus YOR270C, strain vph1, stronger effect = lower value 0.997 | S. cerevisiae deletion strains, locus YOR290C, strain snf2, stronger effect = lower value 0.894 | S. cerevisiae deletion strains, locus YOR316C, strain cot1, stronger effect = lower value 0.982 | S. cerevisiae deletion strains, locus YPL051W, strain arl3, stronger effect = lower value 0.995 | S. cerevisiae deletion strains, locus YPL055C, strain LGE1, stronger effect = lower value 1 | S. cerevisiae deletion strains, locus YPL078C, strain atp4, stronger effect = lower value 0.942 | S. cerevisiae deletion strains, locus YPL106C, strain sse1, stronger effect = lower value 0.871 | S. cerevisiae deletion strains, locus YPL240C, strain hsp82, stronger effect = lower value 0.988 | S. cerevisiae deletion strains, locus YPL256C, strain CLN2, stronger effect = lower value 0.974 | S. cerevisiae deletion strains, locus YPR119W, strain clb2, stronger effect = lower value 0.983 | S. cerevisiae deletion strains, locus YPR141C, strain kar3, stronger effect = lower value 0.982 | S. cerevisiae deletion strains, locus YPR163C, strain tif3, stronger effect = lower value 0.967 | S. cerevisiae deletion strains, locus YPR167C, strain met16, stronger effect = lower value 0.975 | S. cerevisiae deletion strains, strain wtn01, stronger effect = lower value 1.01 | S. cerevisiae strains, strain wild type, stronger effect = lower value 0.981
